Measured values reported in PubChem BioAssay (NCI).
This is part of a sample that, as a whole, favours compounds with a hit. Of some 79,000 tested, about 15% had one in any assay. Calls of active or inactive are those of the source. Rule as the data show it: active = growth inhibition above about 70%; inactive = the rest.

Columns and labels:
[1] = NCI Yeast Anticancer Drug Screen. Data for the rad50 strain (AID 155);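 also: 0% = growth of vehicle-only cultures of the same strain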; details: S. cerevisiae rad50 strain growth inhibition; at 50.0 µM; hits give high values
Outline: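 Yeast carrying a defined DNA repair defect were exposed to test compounds, and growth was compared with vehicle-treated controls to give percent inhibition.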

[2] = NCI Yeast Anticancer Drug Screen. Data for the mec2-1 strain (AID 157); details: S. cerevisiae mec2-1 strain, at 50.0 µM, hits give high values
Outline: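 mec2-1 yeast strain, carrying an alteration in DNA damage repair or cell cycle control, was exposed to compounds; growth inhibition was measured relative to vehicle-treated controls.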

[3] = NCI Yeast Anticancer Drug Screen. Data for the sgs1 mgt1 strain (AID 161);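 also: 0% = growth of cultures given vehicle only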; details: S. cerevisiae sgs1 mgt1 strain, at 50.0 µM, hits give high values
Outline: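 Growth of a repair-deficient yeast mutant was monitored after compound treatment and expressed as inhibition relative to vehicle-treated cultures.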

[4] = NCI Yeast Anticancer Drug Screen. Data for the cln2 rad14 strain (AID 165);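 also: 0% = growth equal to vehicle treated cultures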; details: S. cerevisiae cln2 rad14 strain, at 50.0 µM, hits give high values
Outline: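 Yeast carrying cln2 and rad14 alterations (cell cycle control and DNA damage repair) were exposed to compounds. Growth inhibition was measured against vehicle-treated controls.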

[5] = NCI Yeast Anticancer Drug Screen. Data for the bub3 strain (AID 167); details: S. cerevisiae bub3 mutant strain, at 50.0 µM, hits give high values
Outline: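 Compounds were applied to a genetically altered yeast strain carrying a cell-cycle control defect. Growth inhibition was scored against vehicle-treated controls.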

[6] = NCI Yeast Anticancer Drug Screen. Data for the mlh1 rad18 strain (AID 175); details: S. cerevisiae mlh1 rad18 strain growth inhibition; at 50.0 µM; hits give high values
Outline: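 Growth inhibition of the yeast strain was measured after compound exposure and expressed relative to vehicle-treated controls. The strain carries defined defects in DNA damage repair.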

Measured: growth inhibition

CCCOC(=O)c1ccc(C(C)C)cc1
inactive: [1] 1.1% | [2] 0.8% | [3] -5.3% | [4] 3.7% | [5] 2.25% | [6] -1%

CCCCCCCCC(=O)c1ccc(N=Nc2ccc(OCC)cc2)cc1
inactive: [1] -6% | [2] 12.9% | [3] -5.5% | [4] -8.55% | [5] 3.15% | [6] -14.8%

NC(=O)C(F)(F)c1ccccc1
inactive: [1] 2.3% | [2] -12.8% | [3] 14.8% | [4] 10.1% | [5] 21.4% | [6] 9.8%

O=[N+]([O-])c1cnc(N(CCO)CCO)s1
inactive: [1] 30.4% | [2] -25.4% | [3] 0.1% | [4] 37.8% | [5] -11.5% | [6] 16.4%

COc1ccc(C2NC(C(=O)O)Cc3c2[nH]c2ccccc32)cc1OC (stereo unspecified)
inactive: [1] -12.2% | [2] -5.6% | [3] -14.8% | [4] -12.9% | [5] -4.3% | [6] -22%

Fc1cccc(-c2nnc(-c3cccc4ccccc34)o2)c1
inactive: [1] -8.65% | [2] -1.8% | [3] -0.5% | [4] -49.8% | [5] 1.45% | [6] -5.1%

Cc1cc(S(=O)(=O)Cl)ccc1Cl
inactive: [1] 14.6% | [2] 1.3% | [3] -0.6% | [4] -29.2% | [5] 9.05% | [6] 7.6%

Cc1ccc(S(=O)(=O)N(c2c(F)cc(C#N)cc2F)S(=O)(=O)c2ccc(C)cc2)cc1
inactive: [1] 51.7% | [2] 6.35% | [3] 32.8% | [4] 30.1% | [5] 2.6% | [6] 31.6%

COc1cnc(NS(=O)(=O)c2ccc(N)cc2)nc1
inactive: [1] -12.2% | [2] -9.8% | [3] -9.45% | [4] 10.2% | [5] -10% | [6] -7.2%

CC(=O)/C(=C/n1ccc(=O)[nH]c1=S)C(=O)Nc1ccc([N+](=O)[O-])cc1
inactive: [1] -18.3% | [2] -18.8% | [3] -38.2% | [4] -20.4% | [5] -2.85% | [6] -10.9%

O=C(Nc1c(O)[nH][nH]c1=O)c1ccccc1
inactive: [1] 0.45% | [2] -0.05% | [3] -9.7% | [4] -36% | [5] -15.7% | [6] -0.1%

Cc1ccc2c(c1)CC1(C2=O)[C@H](c2ccccc2)C2C(=O)c3ccc(C)cc3C2[C@H]1c1ccccc1 (stereo partly specified)
inactive: [1] -14.8% | [2] 13.5% | [3] -0.15% | [4] -11.1% | [5] 14.6% | [6] 9.5%

Cc1cc(=O)[nH]n1-c1ccc([N+](=O)[O-])cc1
inactive: [1] 6.15% | [2] -2.4% | [3] 5.3% | [4] -9.8% | [5] -1.7% | [6] 14.8%

O=C1CS(=O)(=O)C2(CCCCC2)C(=O)N1
inactive: [1] -15.1% | [2] -5.65% | [3] -12.2% | [4] -42.1% | [5] -3.2% | [6] -27.6%

O=[N+]([O-])c1ccc2oc3cccnc3c2c1
inactive: [1] 28.6% | [2] -2.8% | [3] -2.65% | [4] -14.1% | [5] 1.3% | [6] 12.8%

CCCCCC(=O)C#Cc1ccccc1
inactive: [1] 24.1% | [2] 11.1% | [3] 11.7% | [4] -7.25% | [5] -4.9% | [6] 20.4%

O=[N+]([O-])c1c(F)cc(F)cc1F
inactive: [1] -11% | [2] 5.75% | [3] -5.15% | [4] -19.9% | [5] 2.55% | [6] -6.65%

COC(=O)c1cc(OC)nc(Cl)n1
inactive: [1] 3.9% | [2] 13.2% | [3] 1.45% | [4] -37% | [5] -11.9% | [6] 1.9%

COc1cc(-c2cc(OC)c(N=N/C(=N/Nc3ccc([N+](=O)[O-])cc3)c3ccc([N+](=O)[O-])cc3)cc2Cl)c(Cl)cc1N=N/C(=N\Nc1ccc([N+](=O)[O-])cc1)c1ccc([N+](=O)[O-])cc1
inactive: [1] 7.9% | [2] 9.65% | [3] -5.95% | [4] -21.2% | [5] -14.2% | [6] -13.8%

C/C(=C\C(=N\Nc1nc(C)cc(=O)[nH]1)c1ccccc1)c1ccccc1
inactive: [1] 12.4% | [2] -11.4% | [3] -8.75% | [4] 3.45% | [5] 6.8% | [6] -2.2%

COc1ccccc1OCC(COC(=O)Nc1ccccc1)OC(=O)Nc1ccccc1 (stereo unspecified)
inactive: [1] -44.2% | [2] -27.2% | [3] -30.4% | [4] -0.6% | [5] -17.6% | [6] -17.8%

COc1ccc(/C=C2\C=Cc3ccccc32)cc1OC
inactive: [1] -21.8% | [2] -6% | [3] 0.7% | [4] 13.4% | [5] 10.7% | [6] 4.75%

CCOC(=O)NNC(C)(C)C
inactive: [1] 4.15% | [2] 4.35% | [3] 4.5% | [4] 21.8% | [5] -9% | [6] -3.7%

C=CCNC=O
inactive: [1] 2.55% | [2] 3.6% | [3] -6.4% | [4] -5.05% | [5] 14.4% | [6] -18.1%

c1csc(C(NC2=NCCO2)C2CC2)c1 (stereo unspecified)
inactive: [1] -32.9% | [2] -11.2% | [3] -22.9% | [4] -25.1% | [5] -27.5% | [6] 41.8%

CCCCCCCCCCN=C(N)CSSCC(N)=NCCCCCCCCCC
active: [1] 96.2% | [2] 97% | [3] 97.1% | [4] 92.8% | [5] 95% | [6] 97.4%

O=C1C=C(Nc2ccccc2C(=O)c2ccccc2)c2ccccc2C1=O
inactive: [1] 18.9% | [2] -30.4% | [3] 6.65% | [4] 4.9% | [5] 14.8% | [6] 2.4%

CCCCCCCCCC[N+](C)(C)CC(O)CO (stereo unspecified)
inactive: [1] -51.8% | [2] 7.9% | [3] 2.2% | [4] 9.45% | [5] -2.85% | [6] -11.3%

O=C(C(CO)c1ccccc1)N1CCOCC1 (stereo unspecified)
inactive: [1] -10.3% | [2] -15.4% | [3] -3.45% | [4] -23.4% | [5] 4.35% | [6] 2.55%

CCc1nc(N)nc(N)c1-c1ccc(OC)c(N)c1
inactive: [1] 22.4% | [2] 28.1% | [3] 22.6% | [4] 35.7% | [5] 13.6% | [6] 43.4%

O=C(O)CCc1nc2ccccc2c(=O)n1Cc1ccccc1
inactive: [1] 11.1% | [2] 10.1% | [3] -7.3% | [4] -6.1% | [5] 2.8% | [6] 10.4%

CCOP(=Nc1ccccc1)(OCC)OCC
inactive: [1] 4.1% | [2] 5.85% | [3] -3.9% | [4] -5% | [5] 1.75% | [6] 9.4%

O=C(c1ccccc1)C(O)(c1ccccc1)C1CCCC/C1=N\N(c1ccccc1)c1ccccc1 (stereo unspecified)
inactive: [1] 37% | [2] 31.4% | [3] 29.9% | [4] 32.7% | [5] -20.4% | [6] 37.3%

CS(=O)(=O)Nc1ccc(NS(C)(=O)=O)cc1
inactive: [1] 1.6% | [2] 17.5% | [3] 4.45% | [4] 1.75% | [5] 2.9% | [6] -13.2%

O=C1c2ccccc2-c2nnc(-c3ccc(Cl)cc3)cc21
inactive: [1] -29.1% | [2] -14.2% | [3] -18.2% | [4] -16.9% | [5] -24.2% | [6] -18.3%

Oc1ccc2ccc(O)cc2c1
inactive: [1] 21.4% | [2] 21.6% | [3] 10.4% | [4] 12.2% | [5] 11.8% | [6] 5.4%

CCC(CCC#N)(CCC#N)C(=O)c1ccc(C)s1
inactive: [1] 1.5% | [2] -4.3% | [3] 1.3% | [4] -19.8% | [5] 0.1% | [6] 2.45%

Cc1cc(-n2cnc3c(N(CCO)CCO)ncnc32)ccc1[N+](=O)[O-]
inactive: [1] 10.1% | [2] -8.5% | [3] -3.95% | [4] -1.9% | [5] 0.5% | [6] -5.8%

CC(=O)CC(=O)Nc1cc(C)c(NC(=O)CC(C)=O)cc1C
inactive: [1] 26.2% | [2] 26.6% | [3] 31.1% | [4] 7.55% | [5] 38.8% | [6] 30.6%

O=NN(CCOS(=O)(=O)c1ccc(Br)cc1)C(=O)NC1CCCCC1
inactive: [1] 32% | [2] 9.25% | [3] 18.6% | [4] 28.6% | [5] -1.95% | [6] 25.2%

COc1cccc(/C(C=O)=C(\Cl)c2ccc(OC)c(OC)c2)c1
inactive: [1] 10.1% | [2] 9.55% | [3] 12.4% | [4] 6.7% | [5] 33.5% | [6] -8.3%
